{"source": "PubChem BioAssay AID1220", "about": "(Sanford-Burnham Center for Chemical Genomics, 2008)", "note": "Screen size: about 190,000 compounds; about 1,300 (0.68%) were called active. No stated cut-off is given here; in the data, active means inhibition above about 50%; inactive means the rest. The list comes from a sample in which actives are over-represented; it also holds similar structures and randomly drawn compounds."}
{"target": "Mannose-6-phosphate isomerase (Homo sapiens) (UniProt P34949)", "sequence (P34949 whole entry, looked up)": "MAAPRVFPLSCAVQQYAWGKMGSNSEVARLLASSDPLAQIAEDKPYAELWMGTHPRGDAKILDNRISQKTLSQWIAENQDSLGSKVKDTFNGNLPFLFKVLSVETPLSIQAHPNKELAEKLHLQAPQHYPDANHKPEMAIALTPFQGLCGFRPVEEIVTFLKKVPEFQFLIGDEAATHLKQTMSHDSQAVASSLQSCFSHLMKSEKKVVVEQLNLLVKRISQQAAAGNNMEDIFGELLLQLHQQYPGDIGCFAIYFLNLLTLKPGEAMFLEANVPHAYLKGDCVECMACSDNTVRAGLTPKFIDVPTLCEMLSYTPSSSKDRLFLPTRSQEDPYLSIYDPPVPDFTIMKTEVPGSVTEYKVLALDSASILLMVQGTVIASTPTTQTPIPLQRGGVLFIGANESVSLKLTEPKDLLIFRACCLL", "experiment": "human PMI inhibitors, high substrate, primary screen, biochemical, fluorescence intensity, high mannose 6-phosphate (AID 1220)", "conditions": "recombinant PMI enzyme, coupled fluorescence intensity; at 20 µM; active compounds read high"}
{"molecule": "COc1cc(C2C(C#N)=C(N)Oc3cc(C)n(CCN4CCOCC4)c(=O)c32)cc(OC)c1OC", "note": "(configuration not stated)", "inhibition": "-11.7% (inactive)"}
{"molecule": "CNC(=O)NC(=O)C(C)OC(=O)CCCSc1nc2ccccc2s1", "note": "(configuration not stated)", "inhibition": "4.7% (inactive)"}
{"molecule": "CCCCN1C(=O)/C(=C/C=C2\\SCCN2C)SC1=S", "inhibition": "53.5% (active)"}
{"molecule": "COC(=O)COC(=O)c1ccc(Oc2nc(OC)nc(N(C)C)n2)cc1", "inhibition": "8.1% (inactive)"}
{"molecule": "COc1ccc(NC(=S)N2CCC(C(O)(c3ccccc3)c3ccccc3)CC2)cc1", "inhibition": "7% (inactive)"}
{"molecule": "Cc1ccc(NC(=O)c2cc3ccccc3o2)cc1S(=O)(=O)N(C)C", "inhibition": "36.9% (inactive)"}
{"molecule": "Cc1nc(SCC(=O)c2ccc(F)cc2)n[nH]1", "inhibition": "12.9% (inactive)"}
{"molecule": "CC(CCc1ccccc1)NC(=O)CN1CCN(c2ccc(O)cc2)CC1", "note": "(configuration not stated)", "inhibition": "65.2% (active)"}
{"molecule": "COc1ccc(S(=O)(=O)NNC(=O)C2CC(c3cccnc3)=NO2)cc1", "note": "(configuration not stated)", "inhibition": "-11% (inactive)"}
{"molecule": "CC1(C)Cc2ccccc2C(/C(=N/O)C(N)=O)=N1", "inhibition": "5.1% (inactive)"}
{"molecule": "CCOC(=O)c1c(NC(=O)CN2C(=O)c3ccccc3C2=O)sc(Cc2ccc3c(c2)OCO3)c1C", "inhibition": "51.5% (active)"}
{"molecule": "Cc1ccc(O)c(-c2cc(C(F)(F)F)[nH]n2)c1", "inhibition": "3.7% (inactive)"}
{"molecule": "CC(Sc1nc(NCc2ccccc2)nc(N2CCOCC2)n1)C(=O)Nc1ccccc1", "note": "(configuration not stated)", "inhibition": "12.4% (inactive)"}
{"molecule": "CC1(C)NC(=O)N(CC(O)COc2ccc(N3C(=O)c4ccccc4C3=O)cc2)C1=O", "note": "(configuration not stated)", "inhibition": "53% (active)"}
{"molecule": "O=C(O)c1cc(Cl)c(Cl)cc1C(=O)Nc1cccc2ncccc12", "inhibition": "54.8% (active)"}
{"molecule": "CCOC(=O)CSc1nc2c(c(=O)[nH]c(=O)n2C)n1CCc1ccccc1", "inhibition": "8.8% (inactive)"}
{"molecule": "Clc1ccc(C2=NCCN2)cc1", "inhibition": "1.4% (inactive)"}
{"molecule": "COc1cc(CN2CCC(C(=O)NC3CCCC3)CC2)cc(OC)c1O", "inhibition": "63.9% (active)"}
{"molecule": "COc1ccc2[nH]c3c(=O)n(Cc4ccc(C(=O)NCC5CCCO5)cc4)c(=S)[nH]c3c2c1", "note": "(configuration not stated)", "inhibition": "3.5% (inactive)"}
{"molecule": "C#CCNC(=O)C1CCN(c2ccc(S(=O)(=O)N3CCOCC3)cc2Cl)CC1", "inhibition": "-1.4% (inactive)"}
{"molecule": "COC(=O)c1ccc(NC(=O)C(=O)c2cccn2C)cc1", "inhibition": "52.2% (active)"}
{"molecule": "OCCCNC(=S)Nc1ccc2nccnc2c1", "inhibition": "53.9% (active)"}
{"molecule": "Cc1ccc(O)c(CNc2ccccn2)c1", "inhibition": "-7.2% (inactive)"}
{"molecule": "O=C(/C=C/c1cccs1)NC1CC1", "inhibition": "-8.9% (inactive)"}
{"molecule": "O=C(Nc1cccn(Cc2c(Cl)cccc2Cl)c1=O)C1CC1", "inhibition": "3.9% (inactive)"}
{"molecule": "O=[N+]([O-])c1ccc(Oc2ccc(F)cc2)c2ccncc12", "inhibition": "17.6% (inactive)"}
{"molecule": "N#CC1=C2SCN(c3ccccc3)CN2C(=O)CC1c1cccs1", "note": "(configuration not stated)", "inhibition": "-2% (inactive)"}
{"molecule": "O=C(c1ccc(C(=O)N2CCOCC2)s1)N1CCOCC1", "inhibition": "-3.8% (inactive)"}
{"molecule": "Cc1ccc(O)c(NC(=O)c2noc3c2CCc2ccccc2-3)c1", "inhibition": "13% (inactive)"}
{"molecule": "CC(=O)N1CCN=C1SCc1ccc(C)cc1", "inhibition": "5.8% (inactive)"}
{"molecule": "CC(=O)c1c(C(C)=O)c(C)n(-c2cccc3cccnc23)c1C", "inhibition": "-2.3% (inactive)"}
{"molecule": "Cc1ccccc1NCc1ccccc1O", "inhibition": "1.6% (inactive)"}
{"molecule": "COc1ccccc1Nc1ccc(N)cc1", "inhibition": "23.2% (inactive)"}
{"molecule": "Cc1ccc(C2NC(=O)c3c(sc(C)c3C)N2)c(O)c1", "note": "(configuration not stated)", "inhibition": "-21.9% (inactive)"}
{"molecule": "Cc1ccc(/C=C2\\C(=O)Nc3ccccc32)o1", "inhibition": "6.8% (inactive)"}
{"molecule": "CCOC(=O)c1sc2nc(CC(=O)OC)nc(N(C)CCc3ccccn3)c2c1C", "inhibition": "-1.1% (inactive)"}
{"molecule": "Cc1ccc(-c2ccc(/C=N/N3C(=O)C4C5C=CC(CC5)C4C3=O)o2)c([N+](=O)[O-])c1", "note": "(configuration not stated)", "inhibition": "33.2% (inactive)"}
{"molecule": "Nc1nc(-c2ccc(Cl)cc2)c(S(=O)(=O)c2ccccc2)s1", "inhibition": "-1.5% (inactive)"}
{"molecule": "CCc1nn(C(C)C(=O)Nc2cccc(C)c2C)c(=O)c2cc3occc3n12", "note": "(configuration not stated)", "inhibition": "6.9% (inactive)"}
{"molecule": "N#Cc1c(N2CCCCC2)nc(N)c2c(N)nc3c(c12)CC(c1ccccc1)O3", "note": "(configuration not stated)", "inhibition": "56.5% (active)"}
{"molecule": "OCCNCC(O)Cn1ccc2ccccc21", "note": "(configuration not stated)", "inhibition": "12% (inactive)"}
{"molecule": "CCCCc1cc(=O)oc2cc(O)cc(O)c12", "inhibition": "64% (active)"}
{"molecule": "Cc1cccc(NC(=S)NCCc2ccccc2)n1", "inhibition": "6.5% (inactive)"}
{"molecule": "Cc1ccc2c(c1)-c1ccccc1S(=O)(=O)N2", "inhibition": "-0.5% (inactive)"}
{"molecule": "Cc1ccc(N)cc1-n1c(C)ccc1C", "inhibition": "27.5% (inactive)"}
{"molecule": "COc1ccc(C(CC(=O)c2ccccc2)CC(=O)c2ccccc2)cc1OC", "inhibition": "4% (inactive)"}
{"molecule": "CC(=O)N(C1=C(N)C(=O)c2ccccc2C1=O)C(C)C", "inhibition": "54.5% (active)"}
{"molecule": "O=C(Cc1c(Cl)cccc1Cl)NC1=NCCS1", "inhibition": "-5.2% (inactive)"}
{"molecule": "CCNC(=O)/C(=C\\C=C\\c1ccccc1)NC(=O)c1ccc(Br)o1", "inhibition": "-11.4% (inactive)"}
{"molecule": "O=C(N/N=C/c1ccncc1)c1cccc(NC(=O)c2ccc(Cl)cc2)c1", "inhibition": "-140% (inactive)"}
{"molecule": "CCC(=O)Nc1c(C#N)c2nc3ccccc3nc2n1C1CCCCC1", "inhibition": "17.4% (inactive)"}
{"molecule": "Nc1cc(=O)[nH]c(SCc2nnc(-c3ccccc3)o2)n1", "inhibition": "-0.3% (inactive)"}
{"molecule": "S=C(Nc1ccc(N2CCOCC2)cc1)Nc1ccc2snnc2c1", "inhibition": "41% (inactive)"}
{"molecule": "CC1CCC/C(=C\\Nc2ccc(C(=O)O)cc2)C1=O", "note": "(configuration not stated)", "inhibition": "25.7% (inactive)"}
{"molecule": "O=C(O)CC1SC(=O)N(Cc2ccccc2)C1=O", "note": "(configuration not stated)", "inhibition": "8.1% (inactive)"}
{"molecule": "N#CCCn1cc(C(=O)N2CCOCC2)c(-c2ccc3c(c2)OCCO3)n1", "inhibition": "5.1% (inactive)"}
{"molecule": "COc1ccc(NC(=O)Nc2cc(NC(=O)Nc3ccc(OC)cc3)c(C)nc2C)cc1", "inhibition": "-8.6% (inactive)"}
{"molecule": "COc1cc(/C=C(/C#N)c2nc3ccccc3[nH]2)ccc1Oc1ncccc1[N+](=O)[O-]", "inhibition": "11.5% (inactive)"}
{"molecule": "CCOC(=O)N1CCN(c2cccc(C)c2C)CC1", "inhibition": "-11.4% (inactive)"}
{"molecule": "Cc1ccc(C)c(NC(=S)/C(=C(\\[O-])c2ccc(Cl)s2)[n+]2ccccc2)c1", "inhibition": "26.5% (inactive)"}
{"molecule": "COc1cccc(CN2CCNC(=O)C2CC(=O)NCCn2cccn2)c1OC", "note": "(configuration not stated)", "inhibition": "16.7% (inactive)"}
{"molecule": "Cc1c(Cl)c(C(=O)Nc2nc3ccccc3n2CCN2CCCCC2)nn1C", "inhibition": "55.1% (active)"}
{"molecule": "Cc1noc(C)c1C(=O)Nc1sc2c(c1C(N)=O)CCC2", "inhibition": "0.1% (inactive)"}
{"molecule": "COc1ccc(NC(=S)Nc2cccc(Cl)c2Cl)cc1OC", "inhibition": "40.9% (inactive)"}
{"molecule": "CCOC(=O)c1nn(-c2ccccc2)c(C(=O)OCC)c1N", "inhibition": "10.9% (inactive)"}
{"molecule": "CCOC(=O)c1c(C)oc2c(CC(=O)c3ccccc3)c(Cl)c(O)c(O)c12", "inhibition": "8.9% (inactive)"}
{"molecule": "Cc1cccc(NC(=O)c2ccoc2C)n1", "inhibition": "9.2% (inactive)"}
{"molecule": "O=C(Nc1cc(S(=O)(=O)N2CCOCC2)ccc1N1CCOCC1)c1ccc(S(=O)(=O)N2CCCCC2)cc1", "inhibition": "-10.7% (inactive)"}
{"molecule": "Cc1cc(C)nc(-n2nc(C)cc2NC(=O)CN2CCCC(C)C2)n1", "note": "(configuration not stated)", "inhibition": "4.4% (inactive)"}
{"molecule": "CCCCCCn1c(=O)[nH]c2nc3cc(N)ccc3nc2c1=O", "inhibition": "24% (inactive)"}
{"molecule": "Cc1ccc2cc(C#N)c(N3CCCC3)nc2c1C", "inhibition": "-56.8% (inactive)"}
{"molecule": "Cc1c(NC(=S)NC(NC(=O)C(C)C)C(Cl)(Cl)Cl)c(=O)n(-c2ccccc2)n1C", "note": "(configuration not stated)", "inhibition": "1.4% (inactive)"}
{"molecule": "O=C(NC1CCCC1)C(c1cc2c(cc1[N+](=O)[O-])OCO2)N1CCCC1", "note": "(configuration not stated)", "inhibition": "23.9% (inactive)"}
{"molecule": "O=Cc1ccc2noc(-c3ccc(F)cc3)c2c1", "inhibition": "-86.8% (inactive)"}
{"molecule": "Cc1csc(NC(=O)c2ccc(OCC3CCCO3)cc2)n1", "note": "(configuration not stated)", "inhibition": "1.2% (inactive)"}
{"molecule": "Cc1nc(-c2ccccc2)cn(O)c1=O", "inhibition": "65.6% (active)"}
{"molecule": "COCCNC(=O)CN(C(=O)Cn1nnc2ccccc21)c1ccc(F)c(Cl)c1", "inhibition": "-5.3% (inactive)"}
{"molecule": "CCc1ccc(S(=O)(=O)ON2C(=O)c3ccccc3C2=O)cc1", "inhibition": "-11.4% (inactive)"}
{"molecule": "COCCCNC(=O)c1c(N)n(-c2ccc(S(N)(=O)=O)cc2)c2nc3ccccc3nc12", "inhibition": "38.7% (inactive)"}
{"molecule": "CCCN1C(=O)/C(=C\\C=C2/Sc3ccccc3N2CCO)SC1=S", "inhibition": "10.5% (inactive)"}
{"molecule": "O=[N+]([O-])c1ccccc1/C=N/n1c(-c2cccnc2)n[nH]c1=S", "inhibition": "3.5% (inactive)"}
{"molecule": "COc1cc(/C(C)=N/Nc2ccc(C(=O)O)cc2)cc(OC)c1OC", "inhibition": "-109% (inactive)"}
{"molecule": "CCOc1cc(N2CCOCC2)c(OCC)cc1NC(=O)Cc1ccc(OC)c(OC)c1", "inhibition": "53.1% (active)"}
{"molecule": "NC(=O)C1(N2CCCCC2)CCN(CC(=O)Nc2cc(Cl)ccc2Cl)CC1", "inhibition": "7.2% (inactive)"}
{"molecule": "COc1ccc(C(=O)Oc2cccc3cccnc23)cc1[N+](=O)[O-]", "inhibition": "51.9% (active)"}
{"molecule": "O=c1c(Cc2ccc(Cl)cc2Cl)c(O)ccn1CCCN1CCOCC1", "inhibition": "-5.3% (inactive)"}
{"molecule": "Cc1c(NC(=O)C2CCCCN2S(=O)(=O)c2ccc(Cl)cc2)c(=O)n(-c2ccccc2)n1C", "note": "(configuration not stated)", "inhibition": "4.8% (inactive)"}
{"molecule": "O=C(NCc1ccccc1)NC(O)C(Cl)(Cl)Cl", "note": "(configuration not stated)", "inhibition": "0.1% (inactive)"}
{"molecule": "Cc1cccc(OCC(=O)OCC(=O)c2c(N)n(C)c(=O)n(C)c2=O)c1C", "inhibition": "3.8% (inactive)"}
{"molecule": "CC(C)[C@H](NC(=O)c1ccccc1)C(=O)OCc1nnc(-c2ccccc2)o1", "inhibition": "3.9% (inactive)"}
{"molecule": "N#Cc1ccsc1NC(=O)CN1CCN(c2ccc(O)cc2)CC1", "inhibition": "54.7% (active)"}
{"molecule": "O=C1C2C3C=CC(C3)C2C(=O)N1Cc1ccccc1", "note": "(configuration not stated)", "inhibition": "10% (inactive)"}
{"molecule": "COc1ccccc1OCc1ccc(C(=O)NCc2cccnc2)o1", "inhibition": "6.8% (inactive)"}
{"molecule": "COc1ccc(N=Cc2cc3c(cc2O)OC(N)=C(C#N)C3c2ccccc2)cc1", "note": "(configuration not stated)", "inhibition": "50.4% (active)"}
{"molecule": "Cc1ccc(-n2cccc2/C=C2\\C(=N)N3N=C(c4ccco4)SC3=NC2=O)cc1", "inhibition": "-16.6% (inactive)"}
{"molecule": "CCn1cc(C(=O)O)c(=O)c2cnc(N3CCN(C(=O)Nc4cccc5ccccc45)CC3)nc21", "inhibition": "58.3% (active)"}
{"molecule": "CC(C)Cn1nc(NC(=O)C2CCCO2)c2cc3ccccc3nc21", "note": "(configuration not stated)", "inhibition": "6.4% (inactive)"}
